Screening results: PubChem BioAssay, The Scripps Research Institute Molecular Screening Center
FBW7 act: activators of human E3 ligase FBW7; Q969H0; AlphaScreen FBW7–phospho-cyclin E peptide binding, activator screen; normalized activity (activation), % at 26.1 µM; 0.13% of 650,000 active; AID 1259310; in the data active means normalized activity above about 1.9%;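 further: purified mutant Fbw7 with reduced substrate affinity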
GPR151 activ: activators of human GPR151; Q8TDV0; activation, % at 11.2 µM; PathHunter beta-arrestin GPR151 cells, luminescence; 1% of 650,000 active; in the data active means activation above about 4.9%
Target sequence (Q8TDV0 whole entry, looked up): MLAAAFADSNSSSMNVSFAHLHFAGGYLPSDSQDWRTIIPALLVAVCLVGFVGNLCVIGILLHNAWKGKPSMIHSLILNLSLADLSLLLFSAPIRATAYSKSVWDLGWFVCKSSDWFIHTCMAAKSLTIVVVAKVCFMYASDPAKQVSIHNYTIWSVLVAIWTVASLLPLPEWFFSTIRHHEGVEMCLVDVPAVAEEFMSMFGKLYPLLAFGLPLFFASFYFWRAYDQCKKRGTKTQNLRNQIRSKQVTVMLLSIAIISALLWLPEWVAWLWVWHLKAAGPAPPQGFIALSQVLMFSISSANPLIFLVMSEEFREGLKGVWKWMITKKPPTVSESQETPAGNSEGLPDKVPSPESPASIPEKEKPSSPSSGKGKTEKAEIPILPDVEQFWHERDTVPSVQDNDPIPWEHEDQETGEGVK
TEAD-YAP block: TEAD-YAP interaction inhibition. 1.4% of 640,000 active. inhibition, % at 9.12 µM. HEK-TIYL cells, TEAD-Gal4/YAP UAS-luciferase luminescence; in the data active means inhibition above about 32%
MITF inh: inhibitors of human MITF; O75030; inhibition, % at 2.6 µM; 0.91% of 650,000 active; AlphaScreen MITF homodimerization, bead proximity signal; in the data active means inhibition above about 50%
GPR151 confirm: human GPR151 activation, confirmation screen | shares compounds with GPR151 activ | GPR151 PathHunter beta-arrestin cells, luminescence, 90 min; % of EA-reagent control over plate median | activation, % at 11.2 µM | 6,700 tested, under 10 active;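 active means mean percent activation across replicates above the confirmation screen cutoff of 4.91%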
GPR119 counter: activates human GPR119 in a GPR151 counter-screen; shares compounds with GPR151 activ; GPR119 PathHunter beta-arrestin cells, luminescence, 90 min; 0 = compound-well median, 100 = enzyme-acceptor control; activation, % at 11.2 µM; 0.3% of 6,700 active; AID 1508611;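 active means mean percent activation in the counterscreen above 29.09%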;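 further: counterscreen on off-target GPR119 to flag nonselective hits from the GPR151 activator screen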
Of the large screens only hits and unclear results are named; the others gave an inactive call (follow-up assays come after a bar, where shown). In the library only some 3.4% were active in any assay of this set; here they are far more common.

CCOCCOC(=O)C1=C(C)NC2=C(C(=O)CC(c3ccc(Cl)cc3)C2)C1c1ccc(Cl)cc1 (centres undefined)	GPR151 activ 7.4 | GPR151 confirm inactive | GPR119 counter inactive
CN1CCC(N(C)Cc2cccc(Br)c2)CC1	none
Cc1ccc(S(=O)(=O)N(Cc2ccccc2)Cc2ccc(/C=C(/C#N)C(N)=O)o2)cc1	none
CCN(CC)c1nc(Nc2nc3ccccc3n2C)nc(NC2CC2)n1	GPR151 activ 7.5 | GPR151 confirm inactive | GPR119 counter inactive
CCOC(=O)CSc1nnc(NC(=O)c2c(-c3ccccc3Cl)noc2C)s1	none
O=C1CCC(C(=O)NCc2nnc3n2CCN(Cc2ccccc2C(F)(F)F)CC3)N1 (centres undefined)	GPR151 activ 9.8 | GPR151 confirm inactive | GPR119 counter inactive
O=C1CCC([N+](=O)[O-])C(c2ccc3c(c2)OCO3)N1 (centres undefined)	GPR151 activ 7.7 | GPR151 confirm inactive | GPR119 counter inactive
NC(=O)c1ccc(NC(=O)COC(=O)c2cc([N+](=O)[O-])ccc2Cl)cc1	none
COc1ccccc1CNS(=O)(=O)c1ccc2c(c1)oc(=O)n2C	GPR151 activ 5.9 | GPR151 confirm inactive | GPR119 counter inactive
Nc1nc(CSc2nnnn2Cc2ccccc2)nc(N2CCOCC2)n1	GPR151 activ 7.6 | GPR151 confirm inactive | GPR119 counter inactive
COc1ccc(/C(C)=N/N2CCN(C)CC2)c(O)c1	none
CCN(CC)S(=O)(=O)c1ccc(-c2csc(=Nc3ccc(F)cc3)n2CCc2ccc(OC)cc2)cc1	none
CCOc1ccc(N2CC(O)(c3ccc(OC)c(OC)c3)[N+]3=C2CCCC3)cc1 (centres undefined)	none
C=CCSc1nnc2c(n1)OC(/C=C/c1ccc([N+](=O)[O-])o1)Nc1ccc(Br)cc1-2 (centres undefined)	GPR151 activ 9.1 | GPR151 confirm inactive | GPR119 counter inactive
NNC(=O)c1cc(-c2ccccc2)n(-c2ccccc2)n1	none
Cc1cccc(NS(=O)(=O)c2cn(C)c(=O)n(C)c2=O)c1	GPR151 activ 5.9 | GPR151 confirm inactive | GPR119 counter inactive
Cn1c(=O)c2c(ncn2Cc2ccc(C#N)cc2)n(C)c1=O	none
CCOC(=O)C1=C(C)OC(N)=C(C#N)C1c1ccc(OC)c(OCC)c1 (centres undefined)	GPR151 activ 5.2 | GPR151 confirm inactive | GPR119 counter inactive
CCN(CC)C(=O)C1CCCN(c2nccc(NCc3cccc(C(F)(F)F)c3)n2)C1 (centres undefined)	none
Cc1ccc(SCC(=O)Nc2cccc3ncccc23)cc1	GPR151 activ 6.0 | GPR151 confirm inactive | GPR119 counter inactive
Cc1cc(Nc2ccc(Oc3ccccc3)cc2)nc(Nc2cccnc2)n1	none
O=C(CCC(=O)C(=O)OCC(=O)c1ccc(Cl)cc1)OCC(=O)c1ccc(Cl)cc1	none
COc1ccc(C2C(C(=O)NCc3ccc(F)cc3)c3ccccc3C(=O)N2c2ccc(OC)cc2)cc1 (centres undefined)	none
NC(=S)c1ccc(-c2ccon2)s1	none
CCC(C)OC(=O)C1=C(C)NC2=C(C(=O)CC(c3ccc(OC)cc3)C2)C1c1cc(OC)c(OC)cc1Br (centres undefined)	GPR151 activ 7.5 | GPR151 confirm inactive | GPR119 counter inactive
Cc1nnc2sc(NC(=O)C(C)C)nn12	none
Cc1cc(-n2c(SCc3ccccc3)nc3ccsc3c2=O)ccc1Cl	GPR151 activ 5.6 | GPR151 confirm inactive | GPR119 counter inactive
CC(C)N(C(=O)Cc1csc(NC(=O)Nc2ccc(Cl)cc2)n1)C(C)C	GPR151 activ 11 | GPR151 confirm inactive | GPR119 counter inactive
Cc1ccc(-n2cnc3cc(C(=O)NCc4ccc(F)cc4)ccc32)cc1Cl	GPR151 activ 5.9 | GPR151 confirm inactive | GPR119 counter inactive
Cc1ccc(-n2nc3c(c2NC(=O)c2cc([N+](=O)[O-])ccc2Cl)CS(=O)(=O)C3)cc1	none
Cc1cc(=O)oc2c1ccc1oc(C(=O)c3ccc(Cl)cc3)c(C)c12	GPR151 activ 5.7 | GPR151 confirm inactive | GPR119 counter inactive
C/C(=C\C(=O)C(F)(F)C(F)(F)C(F)(F)F)NNC(=O)c1ccc(C)cc1	none
Brc1ccc(-c2c[n+]3c(n2Cc2ccccc2)SCCC3)cc1	none
O=C(Nc1ccc2c(c1)OCO2)c1ccnc(N2CCC(N3CCOCC3)CC2)c1	GPR151 activ 5.7 | GPR151 confirm inactive | GPR119 counter inactive
